Assay outcomes (PubChem)
IDH1 R132H inh – blocks human mutant IDH1 R132H enzyme. Potency, µM (doses to about 76.6 µM), inactives show at the top dose activity change, negative = inhibition, usual class: inhibitors. IDH1-R132H enzyme, NADPH consumption, diaphorase/resazurin fluorescence. 0.093% of 390,000 active; note: potency is the fitted concentration of half-maximal effect; % is set by controls: 0 for no effect and ±100 for the full control effect; nearly all actives have a fitted effect of over 65% in size
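IDH1-R132H (0.5 ug/mL) preincubated 30 min with compound, then NADPH (0.016 mM) and alpha-KG (2 mM) added; 80 min at RT, pH 7.5. Remaining NADPH coupled via diaphorase/resazurin to fluorescence (540/590 nm); concentration-response curves normalized to no-enzyme control.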
rTrxR1 inhibitor – rat TrxR1 inhibition; O89049; recombinant rTrxR1, NADPH fluorescence consumption, selenite substrate; Potency, µM (series often up to 114 µM), for inactives: top-dose activity change, negative = inhibition, usual class: inhibitors; 1% of 390,000 active; AID 588453; note: potency is the fitted concentration of half-maximal effect; % is set by controls: 0 for no effect and ±100 for the full control effect; nearly all actives have a fitted effect of over 65% in size
Target sequence (O89049 whole entry, looked up): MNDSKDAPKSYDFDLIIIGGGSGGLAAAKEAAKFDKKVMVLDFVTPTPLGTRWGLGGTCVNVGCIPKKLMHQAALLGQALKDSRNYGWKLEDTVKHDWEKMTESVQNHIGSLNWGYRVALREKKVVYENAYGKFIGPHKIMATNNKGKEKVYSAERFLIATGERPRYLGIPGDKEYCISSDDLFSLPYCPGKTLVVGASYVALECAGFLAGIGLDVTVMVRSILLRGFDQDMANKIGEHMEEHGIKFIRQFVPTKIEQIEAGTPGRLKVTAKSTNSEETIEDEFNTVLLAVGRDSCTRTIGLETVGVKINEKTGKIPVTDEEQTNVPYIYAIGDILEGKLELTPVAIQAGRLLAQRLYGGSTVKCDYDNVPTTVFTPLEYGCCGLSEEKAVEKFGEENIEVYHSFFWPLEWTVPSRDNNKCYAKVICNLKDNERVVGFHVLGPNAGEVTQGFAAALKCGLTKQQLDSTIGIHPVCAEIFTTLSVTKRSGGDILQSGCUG
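Rat TrxR1 (90 nM in the dispensed reagent) was pre-reduced with 400 uM NADPH for 5 min at room temperature, then incubated with compound for 15 min. After 400 uM selenite was added, NADPH fluorescence (Ex 340/Em 450 nm) was followed for 8 min.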
Apoferritin bind – binds horse apoferritin like a general anesthetic; P02791; apoferritin/1-aminoanthracene competitive binding, fluorescence; Potency, µM (highest dose often 77.5 µM), for the others: at the highest dose activity change, negative = displacement, most hits filed as inhibitors; 0.074% of 350,000 active; AID 485281; note: potency is the fitted concentration of half-maximal effect; % is set by controls: 0 for no effect and ±100 for the full control effect; nearly all actives have a fitted effect of over 20% in size
Target sequence (P02791 2-175 limits assumed): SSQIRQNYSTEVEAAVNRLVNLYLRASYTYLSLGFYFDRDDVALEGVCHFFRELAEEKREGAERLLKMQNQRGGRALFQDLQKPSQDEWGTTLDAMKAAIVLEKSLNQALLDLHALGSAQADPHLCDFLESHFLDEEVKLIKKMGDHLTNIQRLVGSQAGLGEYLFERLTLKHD
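Horse-spleen apoferritin (10 uM) was mixed with 50% saturated 1-aminoanthracene in PBS, exposed to compounds for 10 min at room temperature, and read for fluorescence (ex 380 nm, em 535 nm). Competitive displacement was fitted with a four-parameter Hill equation.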
PKM2 act – PKM2 (human) enzyme activation | P14618 | purified PKM2, Kinase-Glo ATP luminescence, activation; response scale: 0% is enzyme alone, no compound | Potency, µM (series often up to 57.5 µM), for the others: top-dose activation, most hits filed as activators | 0.34% of 260,000 active; note: potency is the fitted concentration of half-maximal effect; % is set by controls: 0 for no effect and ±100 for the full control effect; nearly all actives have a fitted effect of over 55% in size
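hPK-M2, >95% pure; 0.1 mM ADP / 0.5 mM PEP final; imidazole pH7.2 buffer w/ 7 mM MgCl2, 50 mM KCl; 1 h RT; Kinase-Glo lum. Intermediate enzyme activity for dual inhibitor/activator qHTS.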
TrxR1 substrate – substrates of rat thioredoxin reductase 1; O89049; purified TrxR1 substrate turnover, NADPH consumption readout; Potency, µM (series often up to 114 µM), for the others: top-dose activity change, negative = substrate turnover; 0.01% of 390,000 active; AID 588456; note: potency is the fitted concentration of half-maximal effect; % is set by controls: 0 for no effect and ±100 for the full control effect; nearly all actives have a fitted effect of over 50% in size
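Rat TrxR1, dispensed at 90 nM, was prereduced with 400 uM NADPH (final) for 5 min at ~22 deg C, then incubated with compound 15 min before 400 uM selenite. A first-read NADPH fluorescence drop versus no-compound background flagged substrates.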
GALK inhibitor – inhibitors of human galactokinase; AID 1868; P51570; Potency, µM (series often up to 57.5 µM), inactives show at the highest dose activity change, negative = inhibition, hits mostly inhibitors; 0.007% of 270,000 active; Purified GALK, Kinase-Glo residual ATP luminescence; note: potency is the fitted concentration of half-maximal effect; % is set by controls: 0 for no effect and ±100 for the full control effect
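Kinase-Glo Plus luminescence measured ATP left after a 1 h room-temperature reaction. The reaction used 5 nM GALK, 100 uM galactose and 35 uM ATP at pH 8.0 (20 mM HEPES, 5 mM MgCl2, 60 mM NaCl, 1 mM DTT, 0.01% BSA).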
IDH1 autofl – counter-screen for mutant IDH1 inhibitors: fluorescence interference. shares compounds with IDH1 R132H inh. Resorufin detection reagent fluorescence interference, cell-free. inhibition of signal, % at 51.2 µM. 750 tested, under 10 active. AID 623980;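 note: 0% = wells with normal resorufin and full inhibition = wells lacking resorufin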
WT IDH1 inh – inhibits human wild-type IDH1, mutant selectivity check; shares compounds with IDH1 R132H inh; WT IDH1 enzyme, NADPH diaphorase/resazurin fluorescence; Potency, µM (doses to about 115 µM), inactives show at the highest dose activity change, negative = inhibition, usual class: inhibitors; 9% of 750 active;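 note: potency is the fitted concentration of half-maximal effect; 0% = full WT IDH1 enzyme control and full inhibition = no enzyme wells; nearly all actives have a fitted effect of over 55% in size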
mIDH1 confirm – inhibits human mutant IDH1 enzyme in cherrypick confirmation. shares compounds with IDH1 R132H inh. IDH1 R132H enzyme, NADPH diaphorase/resazurin fluorescence. Potency, µM (doses to about 76.6 µM), without a hit: at the highest dose activity change, negative = inhibition, most hits filed as inhibitors. 83% of 750 active; note: potency is the fitted concentration of half-maximal effect; nearly all actives have a fitted effect of over 50% in size
Active calls of the source: *; ? = inconclusive; . = not tested or not shown; [ ] = dose if it differs, or a comment. Hits are enriched below; roughly 1.3% of the tested compounds scored in any of these assays. Calls come from the whole dose curve; as a rule, active = well fitted curve in the direction sought with a large enough effect; inconclusive = small, poorly fitted or top-dose-only effect, or another doubt; inactive = no such curve, though single readings can be large; an effect the other way counts as inactive or inconclusive.

SMILES	IDH1 R132H inh	rTrxR1 inhibitor	Apoferritin bind	PKM2 act	TrxR1 substrate	GALK inhibitor	IDH1 autofl	WT IDH1 inh	mIDH1 confirm
CN(Cc1ccccc1)S(=O)(=O)c1ccc2[nH]c3c(c2c1)CCCCC3	9.5%	18.1%	11.3%	.	0.4%	.	.	.	.
CCOC(=O)C1=C(C)NC(C)=C(C(=O)OC)[C@@H]1c1cccc(Cl)c1Cl	.	.	-4.3%[29.3 µM]	.	.	.	.	.	.
Cc1ccc(C)c(S(=O)(=O)c2nnn3c2nc(Nc2ccc(F)c(Cl)c2)c2sccc23)c1	?	36.2%	-3.4%	.	15.0%	.	3.6	-3.1%	?
CCc1ccccc1NC(=O)CN1C(=O)COc2ccc(S(=O)(=O)Nc3ccccc3)cc21	0.9%	-6.6%	-0.9%	.	-12.7%	.	.	.	.
Cc1cc(NC(=O)CCC(=O)N(c2ccc(F)cc2)C(C(=O)NC2CCCC2)c2ccccc2)no1 (configuration not stated)	?	10.8%	-10.5%	6.0%	3.9%	5.2%	1.9	4.9%	39.8µM*
Cc1cccc(-c2c3c(=O)n(C)c(=O)n(C)c3cn2-c2cc(N)c(Cl)cc2Cl)c1	35.5µM*	15.2%	3.3%	.	12.9%	.	-1.7	-21.1%	?
COC(=O)CSc1nc2sc3c(c2c(=O)n1-c1ccccc1C)CC(C)(C)OC3	2.8%	14.2%	-8.0%	.	3.2%	.	.	.	.
Cc1cc(C)n(-c2nc(N(c3ccccc3)c3ccccc3)nc(-n3nc(C)cc3C)n2)n1	?	18.9%	6.7%	3.0%	4.7%	-5.3%	-1.2	7.1%	10µM*
Cc1nc2ccccc2nc1/C=C/c1ccc(N(C)C)cc1	.	?	.	.	-11.7%	.	.	.	.
COc1ccc(-n2ncc(C(=O)N3CCN(c4ccccn4)CC3)c2C2CCN(C(=O)OC(C)(C)C)CC2)cc1	17.9%	14.6%	-8.7%	.	8.6%	.	.	.	.
Cc1ccc(S(=O)(=O)c2nnn3c2nc(NC(C)c2ccccc2)c2sccc23)cc1 (configuration not stated)	?	44.0%	27.8%	.	21.4%	.	-9.0	2.2%	14.1µM*
CCOC(=O)c1ccc(CN(Cc2ccc(Cl)cc2Cl)S(=O)(=O)c2ccc(F)c(C)c2)cc1	16.6%	18.2%[57.1 µM]	-4.7%	.	6.2%[57.1 µM]	.	.	.	.
O=C(NC1CCCCC1)C(c1ccco1)N(C(=O)c1csnn1)c1cccc(Cl)c1 (configuration not stated)	?	15.4%[0.0914 µM]	?	1.6%	6.8%[57.1 µM]	0.3%	0.3	-1.5%	28.2µM*
Cc1ccc(C(C(=O)NC2CCCC2)N(Cc2ccc(F)cc2)C(=O)c2snc(C(N)=O)c2N)o1 (configuration not stated)	?	13.9%	-23.5%	.	12.8%	0.6%	-11.6	10.9%	?
Cc1ccc(N2C(=O)CC(Sc3nccc(C)n3)C2=O)cc1 (configuration not stated)	5.9%	7.1%	-6.7%	-1.2%	2.8%	-0.2%	.	.	.
CCOC(=O)C1CCCN(C(=S)NC2CCCC2)C1 (configuration not stated)	?	-9.3%	-7.7%	-7.9%	-1.2%	-3.1%	0.9	10.5%	-1.8%
Cc1cccc(Nc2c3c(nc4nncn24)CCC3)c1C	-15.1%	-15.7%	-3.7%	.	-1.9%	.	.	.	.
Cc1ccc(-n2nnnc2CNC(=O)c2cc(C(F)(F)F)cc(C(F)(F)F)c2)cc1C	-5.6%	1.6%[57.1 µM]	52.2%	.	-18.8%[57.1 µM]	.	.	.	.
COc1ccc(C2c3c(-c4ccccc4O)n[nH]c3C(=O)N2Cc2ccco2)cc1 (configuration not stated)	?	6.4%	-21.1%	5.8%	-5.4%	.	-3.3	4.4%	31.6µM*
COc1ccc2c(CNCCc3cccs3)c(C(=O)O)n(Cc3ccccc3C)c2c1	-11.8%	12.5%	5.5%	.	-1.0%	.	.	.	.
Cc1cc(C)cc(N(C(=O)c2sc(C)nc2C)C(C(=O)NCc2ccco2)c2ccccc2)c1 (configuration not stated)	?	5.1%	1.1%	1.5%	-10.1%	-0.1%	-9.6	9.4%	12.6µM*
Cc1cccc(N(C(=O)c2ccco2)C(C(=O)NC2CCCC2)c2ccco2)c1C (configuration not stated)	?	1.4%[57.1 µM]	-22.0%	0.7%	-1.4%[57.1 µM]	-3.0%	-4.8	7.8%	20µM*
O=C1c2[nH]nc(-c3ccccc3O)c2C(c2cccc(O)c2)N1Cc1ccco1 (configuration not stated)	5.3%	-3.8%	-23.1%	5.9%	-8.5%	-0.8%	.	.	.
Cc1ccc(O)c(-c2n[nH]c3c2C(c2ccc(F)cc2)N(Cc2ccco2)C3=O)c1 (configuration not stated)	39.8µM*	-0.2%	-14.7%	.	-4.8%	.	-6.2	-14.3%	28.2µM*
Cc1cc(NC(=O)CCC(=O)N(c2ccccc2)C(C(=O)NC2CCCC2)c2ccc(F)cc2)no1 (configuration not stated)	?	4.9%	-1.1%	-2.4%	2.3%[0.457 µM]	-1.7%	-6.1	-3.7%	?
S=C(Nc1cccc2ccccc12)NC1CCCCC1	?	-15.3%[57.1 µM]	?	-1.9%	-11.3%[57.1 µM]	15.6%	-1.2	?	4.9%
CCN(CC)C(=O)c1ccc2c(c1)N(Cc1ccc(C(F)(F)F)cc1)C(=O)c1ccccc1S2	-19.6%	13.2%	?	.	-8.5%	.	.	.	.
